# HT1080NT lethal: kills 2HG-producing HT-1080-NT fibrosarcoma cells. HT-1080-NT fibrosarcoma viability, CellTiter-Glo ATP luminescence, 48 h. Potency, µM (highest dose often 46.1 µM), inactives show at the top dose activity, negative = less viability, most hits filed as cytotoxic. 360,000 compounds, 1.6% hits. AID 686970;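 note: NT is the 2HG producing partner of a matched IDH1 knockdown line; potency is the fitted concentration of half-maximal effect; 0% = DMSO-treated cells and -100% = media-only wells without cells; nearly all actives have a fitted effect of over 55% in size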
#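 Read-out is CellTiter-Glo luminescence after 10 minutes at room temperature, following 48 hours' compound treatment of HT-1080-NT cells (750 cells/well, RPMI, 5% FBS, 37 degrees C).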
# HT1080 IDH1KD tx: toxicity to HT-1080 IDH1 knockdown cells (counter line); HT-1080 IDH1 knockdown viability, ATP luminescence, 48 h; Potency, µM (titrated, usually from 46.1 µM), without a hit: at the top dose activity, negative = toxicity, hits mostly cytotoxic; 360,000 compounds, 2% hits;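 note: potency is the fitted concentration of half-maximal effect; 0% = DMSO wells and -100% = cell-free medium wells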
#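 Assay cells: HT-1080 with IDH1 knockdown, 750 per well, RPMI/5% FBS. Exposure: 48 h at 37 °C following 2 h pre-incubation. Read: CellTiter-Glo luminescence; fitted concentration-response, curve class assigned.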
# TDP1 cell CPT: growth inhibition of DT40 Tdp1-/-;hTDP1 cells with camptothecin (screen for TDP1 inhibitors); Potency, µM (titrated, usually from 46.2 µM), for inactives: at the top dose activity change, negative = growth inhibition, hits mostly inhibitors; 420,000 compounds, 12% hits; AID 686979; chicken DT40 Tdp1-/-;hTDP1 cells + 20 nM CPT, ATP luminescence, 48 h; note: potency is the fitted concentration of half-maximal effect; nearly all actives have a fitted effect of over 55% in size
#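 Cell growth measured by CellTiter-Glo luminescence after a minimum 48 h, 37 C compound exposure with 20 nM CPT in Tdp1-knockout DT40 cells stably expressing hTDP1, seeded 400/well; qHTS titration format.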
# IL1B secr inh: blocks inflammasome-driven IL-1 beta release; THP-1 LPS/ATP IL-1B secretion, AlphaLISA, 16 h; hits give low values; activity change, % at 57.5 µM; 360,000 compounds, 4.7% hits; in the data active = activity change below about -50%; inconclusive = mostly about -30% to -49%
#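 Secreted IL-1B measured by AlphaLISA bead assay after 16 h compound exposure of THP-1 cells; compounds (final up to 57.5 uM) added 1 h before LPS (250 ng/mL) and ATP (1.25 mM) stimulation; lower signal means less secretion.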
# DT40 TDP1 no CPT: qHTS for Inhibitors of human tyrosyl-DNA phosphodiesterase 1 (TDP1): qHTS in cells in absence of CPT. Potency, µM (doses to about 46.2 µM), for the others: top-dose activity change, negative = growth inhibition, hits mostly inhibitors. AID 686978, 2013. 420,000 compounds, 15% hits. DT40 Tdp1-/- hTDP1 cells, no CPT, ATP luminescence, 48 h; note: potency is the fitted concentration of half-maximal effect; nearly all actives have a fitted effect of over 55% in size
#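 Growth kinetics read by CellTiter-Glo luminescence after ≥48 hr at 37 °C. Cells: DT40 Tdp1-/- stably carrying human TDP1, 400 per well, compound exposure in the absence of CPT (DMSO vehicle).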
# uPA surface inh: cell surface uPA generation inhibition | cell surface uPA generation assay, qHTS | Potency, µM (highest dose often 38.3 µM), for inactives: top-dose activity change, negative = inhibition, actives largely listed as inhibitors | 330,000 compounds, 0.31% hits; active = well fitted inhibition curve with a large enough effect; inconclusive = small, poorly fitted or top-dose-only effect; inactive = no such curve, though single readings can be large or run the other way; tested in mouse RAW 264.7 cells; note: potency is the fitted concentration of half-maximal effect; nearly all actives have a fitted effect of over 55% in size
# Starred values were filed as active, the others as inactive; ? = inconclusive; . = no result given; [ ] = another dose, or the depositor's remark. An excerpt weighted towards active compounds, which were near 19% of everything screened. Unless noted, calls come from the whole dose curve; as a rule, active = well fitted curve in the direction sought with a large enough effect; inconclusive = small, poorly fitted or top-dose-only effect, or another doubt; inactive = no such curve, though single readings can be large; an effect the other way counts as inactive or inconclusive. Unless noted, % is set by controls: 0 for no effect and ±100 for the full control effect.
SMILES,HT1080NT lethal,HT1080 IDH1KD tx,TDP1 cell CPT,IL1B secr inh,DT40 TDP1 no CPT,uPA surface inh
CCN(CCCNC(=O)c1cc2c(-c3cccc(OC)c3)nn(C)c2s1)Cc1ccccc1,?,?,9.2µM*,-84*,?,-7%
CC(=O)/C(C#N)=C1\NC(=O)C(Cc2ccccc2C)S1 (stereo not drawn),-24%,?,?,.,2.3µM*,-10%
COc1ccc(-n2c(=O)c(-c3ccc(Cl)cc3)nc3cnc(N4CCNCC4)nc32)cc1,.,.,5.2µM*,.,12µM*,.
COc1ccc(NC(=O)c2sc3nc(C)nc(N4CCN(c5ccccn5)CC4)c3c2C)cc1Cl,-10%,2%,?,.,21µM*,0%
Cc1ccc(N(CC(=O)N2CCN(c3cccc(C)c3C)CC2)S(=O)(=O)c2c(C)nn(C)c2C)cc1,.,.,8.2µM*,.,9.2µM*,.
CC(C)C[C@H]1CNC(=O)C(=O)N1C[C@H](C)NC(=O)Cc1ccccc1,-2%,3%,1%,12,-3%,16%
COc1ccccc1C(=O)NC(=O)CSc1nnc(N)s1,8%,8%,-15%,20,17%,-6%
CCc1ccc(NC(=O)Cn2ccn(-c3ccc(C)c(C)c3)c(=O)c2=O)cc1,.,.,0%,.,-17%,.
CSCCC(NS(=O)(=O)c1ccc2c(c1)OCCO2)C(=O)NCCc1ccccn1 (stereo not drawn),10%,8%,-8%,-5,-2%,-3%
CN(C(=S)NC(=O)/C=C/c1ccc(F)cc1)C1CCCCC1,?,15%,23%,-66*,-23%,5%
CC(C)(C)OC(=O)N1CCC[C@H]1C(=O)Nc1ccc(C#N)cc1,-4%,-9%,-8%,-7,?,-5%
CCCN1CCc2c(sc(NC(=O)Cc3ccc(F)cc3)c2C(N)=O)C1,22%,8%,-2%,?,11%,-2%
O=c1cc(-c2ccc(O)cc2)oc2c(C3O[C@H](CO)[C@@H](O)[C@H](O)[C@H]3O)c(O)cc(O)c12 (stereo partly drawn),-3%,17%,-9%,11,-28%,3%
CCOC(=O)C1(Cc2cccc(F)c2)CCN(Cc2ccc(COC)o2)CC1,0%,13%,23µM*,0,21µM*,6%
CCOC(=O)c1cnc2ccc(OC)cc2c1Nc1ccc(OCc2ccccc2Cl)cc1,.,.,12µM*,.,7.3µM*,.
O=C(NCc1ccc2c(c1)OCO2)C1CC(=O)N(c2ccc(Cl)cc2)C1 (stereo not drawn),2%,0%,10%,19,-13%,4%
CCn1cc(C(=O)O)c(=O)c2cc(F)c(N3CCN(C(=S)NC(=O)c4cccc(F)c4)CC3)cc21,21%,13%,?,5,-4%,1%
CCOC(=O)/C(=N/Nc1ccccc1)N1CCCc2ccccc21,-10%,-1%,-22%,-9,?,5%
CCCC/C=C1\CCc2c([nH]c3ccccc23)C1=O,24%,16%,7%,?,-2%,-3%
Cc1ccc(OCCCCCCN2CCNCC2)c(Br)c1,?,15µM*,?,-89*,21µM*,-3%
CSc1ccccc1OCc1cc(C(=O)N(C)Cc2nonc2C)no1,-10%,0%,?,?,?,2%
CC(C)c1ccc(-c2csc3nc[nH]c(=O)c23)cc1,-10%,-9%,-11%,18,?,?
COc1cc(/C(C#N)=C/c2cccc3ccccc23)c([N+](=O)[O-])cc1OC,-11%,?,?,8,-25%,5%
COc1ccc(NC(=O)NC2COc3ccccc3C2)cc1Cl (stereo not drawn),.,.,-25%,.,-14%,.
COc1ccc(C2C(=O)N(C3CCCCCC3)CC(=O)N2Cc2ccc(C)cc2)cc1OC (stereo not drawn),.,.,23µM*,.,23µM*,.
SMILES,HT1080NT lethal,HT1080 IDH1KD tx,TDP1 cell CPT,IL1B secr inh,DT40 TDP1 no CPT,uPA surface inh
CC(=O)N1CCC2(CCCN(c3ccc(-c4ccccc4)cc3)C2)CC1,.,.,?,.,16µM*,.
CCOC(=O)/C(C#N)=C/c1c(N2CCN(c3ccccc3)CC2)nc2ccccn2c1=O,2%,25%,?,32,-10%,9%
O=C1c2ccccc2C(=O)c2c(O)c(O)cc(O)c21,9.2µM*,?,?,-12,?,-14%
O=C(O)CCCNC(=O)CCCn1nnc2ccccc2c1=O,13%,11%,-1%,9,12%,0%
O=c1c(Cl)c(N2CCC3(CC2)OCCO3)cnn1C12CC3CC(CC(C3)C1)C2,1%,4%,?,4,13µM*,0%
Cn1c(NCc2ccco2)nc2c1c(=O)n(Cc1ccc(Cl)cc1)c(=O)n2C,-23%,-18%,?,-24,18µM*,-8%
CC(C)(C)OC(=O)C[C@@H]1C/C=C\C[C@@H](CC(=O)N(CCO)Cc2ccccc2)C(=O)N2CCC[C@@H]2COC1=O,8%,6%,-40%,3,-26%,2%
COc1ccccc1-c1cccc(-c2nc(C(=O)Nc3nccs3)cc3c2[C@@H](CCO)N(C(=O)CC2CC2)C3)c1,-11%,2%,18µM*,?,12µM*,.
O=C(Nc1ccc(-c2ccc(N3CCCCC3)nn2)cc1)c1ccco1,-6%,-18%,?,-13,26µM*,-1%
Cn1c(=O)c2c(nc(SCc3cccnc3)n2Cc2ccc(F)cc2)n(C)c1=O,0%,9%,21µM*,10,23µM*,-10%
CCCOc1ccc(F)cc1-c1cc(C(=O)Nc2ccc(OC)cc2OC)[nH]n1,7%,8%,?,-13,18µM*,.
COc1ccc2c(c1)c1c(c(=O)n(-c3ccccc3)c(=O)n1CC(=O)NCCC1=CCCCC1)n2C,.,.,-20%,.,-1%,.
CCC1=NN2C(=N)/C(=C\c3cccn3-c3c(C)cccc3C)C(=O)N=C2S1,-7%,-1%,?,6,3.7µM*,-3%
COc1ccc(COC(=O)C2=C(C)NC(=O)CC2c2cccc(Cl)c2Cl)cc1 (stereo not drawn),.,.,-16%,.,-6%,.
COC(=O)C(Sc1ccc(Cl)cc1)C1SC(=S)N(Cc2ccccc2)C1=O (stereo not drawn),-16%,?,2.9µM*,-26,2.1µM*,.
O=C(NCC(c1cccnc1)N1CCc2ccccc2C1)C(=O)Nc1ccc(F)cc1F (stereo not drawn),.,.,15µM*,.,18µM*,.
O=S(=O)(NCc1ccccc1)c1ccc2[nH]c3c(c2c1)CCCCC3,.,.,?,.,21µM*,.
COCC1CCN(Cc2cn(-c3ccccc3F)nc2-c2cc(C)sc2C)CC1,0%,-10%,?,-5,?,-1%
Cc1nc2nc(NCc3cccc(Cl)c3)[nH]n2c(=O)c1Cc1ccccc1,.,.,-12%,.,?,.
O=C(Cn1c2c(sc1=O)C1c3ccccc3OCC1CS2)Nc1ccc(Cl)c(Cl)c1 (stereo not drawn),-18%,-15%,9.2µM*,?,16µM*,7%

# Compound activity (PubChem)
